Data taken from the supplement of paper PMC4206461.
Unmarked numbers belong to inactive results.

Experiments:
[1] = test system: Pseudomonas aeruginosa PA14 dppA1-A5 penta mutant + pBBR5.DppA1 (PA14_58350); experiment: respiration area under curve with compound as sole nitrogen source, 24 h (OmniLog AUC (arbitrary units)); higher = more respiration / better utilisation as nitrogen source, active = 2000 or more
Method: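 Biolog Phenotype MicroArray plates PM6-PM8: each di/tripeptide is the sole nitrogen source. Tetrazolium reduction was read in the OmniLog for 24 h at 37°C and summarised as area under the respiration curve (arbitrary units). Values below 2000 count as no respiration. Strain is the SBP penta mutant complemented with DppA1 on a plasmid under its native promoter. Lys/His/Cys peptides are excluded.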

[2] = test system: Pseudomonas aeruginosa PA14 dppBCDF deletion mutant; experiment: respiration area under curve with compound as sole nitrogen source, 24 h (OmniLog AUC (arbitrary units)); higher = more respiration / better utilisation as nitrogen source, active = 2000 or more; extreme values may be limits of the assay
Method: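 Biolog Phenotype MicroArray plates PM6-PM8: each di/tripeptide is the sole nitrogen source. Tetrazolium reduction was read in the OmniLog every 15 min for 24 h at 37°C and summarised as area under the respiration curve (arbitrary units). Values below 2000 count as no respiration. Strain is the dipeptide ABC transporter deletion mutant.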

[3] = test system: Pseudomonas aeruginosa PA14 wild type; experiment: respiration area under curve with compound as sole nitrogen source, 24 h (OmniLog AUC (arbitrary units)); higher = more respiration / better utilisation as nitrogen source, active = 2000 or more
Method: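 Biolog Phenotype MicroArray plates PM6-PM8: each di/tripeptide is the sole nitrogen source (IF-0 medium with succinate/ferric citrate and dye mix A). Tetrazolium reduction was read in the OmniLog every 15 min for 24 h at 37°C and summarised as area under the respiration curve (arbitrary units). The paper counts values below 2000 as no respiration and above 8000 as solid respiration. Replicate datasets are averaged.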

Structure (SMILES) | respiration area under curve [1] | respiration area under curve [2] | respiration area under curve [3]
NC(N)=NCCC[C@H](NC(=O)[C@@H]1CCCN1)C(=O)O (plate: PM8) | 10300 (active) | 7840 (active) | –
CC[C@H](C)[C@H](N)C(=O)N[C@@H](CCCN=C(N)N)C(=O)O (plate: PM6) | 7890 (active) | 8420 (active) | 9480 (active)
NC(N)=NCCC[C@H](N)C(=O)N[C@@H](Cc1ccccc1)C(=O)O (plate: PM6) | 7570 (active) | 8100 (active) | –
NCC(=O)N[C@@H](Cc1ccccc1)C(=O)O (plate: PM6) | 2000 (active) | 350 | –
NCC(=O)N[C@@H](Cc1ccc(O)cc1)C(=O)O (plate: PM6) | 1420 | 216 | –
CC[C@H](C)[C@H](NC(=O)[C@H](C)N)C(=O)O (plate: PM8) | 7110 (active) | 1150 | 9130 (active)
CC[C@H](C)[C@H](N)C(=O)N[C@@H](CCSC)C(=O)O (plate: PM6) | 289 | 0 | –
CCC(C)C(N)C(=O)NC(CC(N)=O)C(=O)O (stereo unspecified) (plate: PM8) | 7760 (active) | 488 | –
CC(C)C[C@H](NC(=O)[C@@H](N)C(C)C)C(=O)O (plate: PM7) | 7530 (active) | 3160 (active) | –
C[C@H](N)C(=O)N[C@@H](CCC(N)=O)C(=O)O (plate: PM8) | 10400 (active) | 3540 (active) | –
CC(C)[C@H](N)C(=O)N[C@@H](Cc1ccc(O)cc1)C(=O)O (plate: PM7) | 7120 (active) | 3890 (active) | 8020 (active)
N[C@@H](Cc1ccccc1)C(=O)N[C@@H](Cc1c[nH]c2ccccc12)C(=O)O (plate: PM7) | 389 | 85 | 524
O=C(O)[C@H](Cc1c[nH]c2ccccc12)NC(=O)[C@@H]1CCCN1 (plate: PM8) | 1320 | 358 | –
NC(N)=NCCC[C@H](N)C(=O)N[C@@H](CCC(=O)O)C(=O)O (plate: PM6) | 8440 (active) | 8810 (active) | –
CC(C)[C@H](NC(=O)[C@@H](N)CCC(=O)O)C(=O)O (plate: PM6) | 2600 (active) | 0 | 5390 (active)
C[C@@H](O)[C@H](N)C(=O)N[C@@H](CCC(N)=O)C(=O)O (plate: PM8) | 10400 (active) | 454 | –
N[C@@H](Cc1ccccc1)C(=O)NCC(=O)NCC(=O)O (plate: PM8) | 7350 (active) | 1300 | –
NC(=O)CC[C@H](NC(=O)[C@@H](N)Cc1ccc(O)cc1)C(=O)O (plate: PM7) | 12100 (active) | 10600 (active) | 13000 (active)
CSCC[C@H](NC(=O)[C@@H](N)[C@@H](C)O)C(=O)O (plate: PM7) | 2920 (active) | 204 | –
C[C@H](NC(=O)[C@@H](N)CO)C(=O)O (plate: PM7) | 9020 (active) | 2670 (active) | –
NCC(=O)N[C@@H](CO)C(=O)O (plate: PM6) | 6080 (active) | 2360 (active) | –
NCC(=O)N[C@@H](Cc1c[nH]c2ccccc12)C(=O)O (plate: PM6) | 49.2 | 0 | 755
CC(C)[C@H](NC(=O)[C@@H](N)CO)C(=O)O (plate: PM7) | 6730 (active) | 3050 (active) | 8700 (active)

Structure (SMILES) | respiration area under curve [1] | respiration area under curve [2] | respiration area under curve [3]
CC(C)C[C@@H](N)C(=O)NCC(=O)O (plate: PM8) | 0 | 0 | –
CC(C)[C@H](N)C(=O)N[C@@H](CCC(=O)O)C(=O)O (plate: PM8) | 2880 (active) | 0 | 5380 (active)
N[C@@H](CO)C(=O)N[C@@H](CC(=O)O)C(=O)O (plate: PM8) | 2890 (active) | 0 | –
N[C@@H](Cc1ccccc1)C(=O)N[C@@H](Cc1ccccc1)C(=O)O (plate: PM7) | 5690 (active) | 2740 (active) | 5220 (active)
C[C@H](NC(=O)[C@@H](N)[C@@H](C)O)C(=O)O (plate: PM7) | 8470 (active) | 3130 (active) | –
N[C@@H](CC(=O)O)C(=O)N[C@@H](CC(=O)O)C(=O)O (plate: PM6) | 197 | 12.5 | –
NC(=O)CC[C@H](N)C(=O)NCC(=O)O (plate: PM6) | 5240 (active) | 2500 (active) | 7270 (active)
C[C@H](N)C(=O)N[C@@H](C)C(=O)O (plate: PM6) | 7210 (active) | 6250 (active) | 8430 (active)
CSCC[C@H](N)C(=O)N[C@@H](CCC(=O)O)C(=O)O (plate: PM7) | 1490 | 0 | –
NC(Cc1c[nH]c2ccccc12)C(=O)NC(Cc1ccccc1)C(=O)O (stereo unspecified) (plate: PM7) | 365 | 14.8 | 547
CC(C)CC(N)C(=O)NC(Cc1c[nH]c2ccccc12)C(=O)O (stereo unspecified) (plate: PM7) | 8370 (active) | 7610 (active) | –
C[C@@H](O)[C@H](N)C(=O)N[C@@H](CCCN=C(N)N)C(=O)O (plate: PM7) | 14200 (active) | – | –
N[C@@H](Cc1c[nH]c2ccccc12)C(=O)N[C@@H](CC(=O)O)C(=O)O (plate: PM7) | 502 | – | –
CSCC[C@H](N)C(=O)N[C@@H](CCC(N)=O)C(=O)O (plate: PM7) | 8220 (active) | – | 9160 (active)
N[C@@H](Cc1ccccc1)C(=O)N1CCC[C@H]1C(=O)O (plate: PM7) | 3980 (active) | – | 11400 (active)
CC(C)[C@H](N)C(=O)N[C@@H](C)C(=O)O (plate: PM8) | 4740 (active) | – | 6590 (active)
CSCC[C@H](N)C(=O)NCC(=O)O (plate: PM7) | 3910 (active) | – | –
NCC(=O)N[C@@H](CCCN=C(N)N)C(=O)O (plate: PM6) | 7640 (active) | – | 8640 (active)
C[C@H](N)C(=O)N[C@@H](Cc1c[nH]c2ccccc12)C(=O)O (plate: PM6) | 3700 (active) | – | 4490 (active)
CC[C@H](C)[C@H](NC(=O)CN)C(=O)O (plate: PM8) | 4580 (active) | – | 7100 (active)
CC(C)C[C@H](N)C(=O)N1CCC[C@H]1C(=O)O (plate: PM8) | 5120 (active) | – | 9370 (active)
N[C@@H](Cc1ccc(O)cc1)C(=O)NCC(=O)O (plate: PM7) | 8600 (active) | – | –
C[C@H](NC(=O)[C@@H]1CCCN1)C(=O)O (plate: PM7) | 6110 (active) | – | 8890 (active)

Structure (SMILES) | respiration area under curve [1] | respiration area under curve [2] | respiration area under curve [3]
C[C@H](NC(=O)CNC(=O)CN)C(=O)O (plate: PM8) | 4350 (active) | – | 11300 (active)
C[C@H](N)C(=O)N[C@@H](CO)C(=O)O (plate: PM6) | 8180 (active) | – | –
C[C@H](NC(=O)[C@@H](N)CCC(=O)O)C(=O)O (plate: PM8) | 7690 (active) | – | –
NCC(=O)N[C@H](CC(=O)O)C(=O)O (plate: PM8) | 0 | – | 0.2
CSCC[C@H](N)C(=O)N[C@@H](Cc1c[nH]c2ccccc12)C(=O)O (plate: PM7) | 2980 (active) | – | –
CC(C)[C@@H](NC(=O)CN)C(=O)O (plate: PM8) | 0 | – | 0
CSCC[C@H](N)C(=O)N1CCC[C@H]1C(=O)O (plate: PM7) | 8590 (active) | – | –
CC[C@H](C)[C@H](NC(=O)[C@@H](N)CC(C)C)C(=O)O (plate: PM6) | 3910 (active) | – | 6260 (active)
NC(=O)CC[C@H](NC(=O)[C@@H](N)CO)C(=O)O (plate: PM8) | 7790 (active) | – | 9860 (active)
N[C@@H](Cc1ccccc1)C(=O)N[C@@H](Cc1ccc(O)cc1)C(=O)O (plate: PM8) | 2050 (active) | – | –
NC(N)=NCCC[C@H](N)C(=O)N[C@@H](Cc1c[nH]c2ccccc12)C(=O)O (plate: PM6) | 7290 (active) | – | –
CC(C)[C@H](NC(=O)[C@@H](N)CC(=O)O)C(=O)O (plate: PM6) | 1900 | – | –
NC(=O)C[C@H](N)C(=O)N[C@@H](CCC(=O)O)C(=O)O (plate: PM6) | 4770 (active) | – | –
CC(C)C[C@H](NC(=O)[C@@H](N)Cc1c[nH]c2ccccc12)C(=O)O (plate: PM7) | 3710 (active) | – | 3760 (active)
N[C@@H](Cc1c[nH]c2ccccc12)C(=O)N[C@@H](CCC(=O)O)C(=O)O (plate: PM7) | 1070 | – | 633
CC[C@H](C)[C@H](NC(=O)[C@@H]1CCCN1)C(=O)O (plate: PM8) | 4410 (active) | – | 7540 (active)
CC(C)[C@H](N)C(=O)NCC(=O)O (plate: PM7) | 6900 (active) | – | 9460 (active)
O=C(O)[C@@H]1C[C@@H](O)CN1C(=O)[C@@H]1CCCN1 (plate: PM7) | 0 | – | 0
N[C@@H](Cc1c[nH]c2ccccc12)C(=O)NCC(=O)O (plate: PM7) | 1010 | – | 3340 (active)
NCC(=O)N[C@@H](Cc1ccccc1)C(=O)N[C@@H](Cc1ccccc1)C(=O)O (plate: PM8) | 5190 (active) | – | –
CC(C)CC(N)C(=O)NC(CC(=O)O)C(=O)O (stereo unspecified) (plate: PM6) | 4660 (active) | – | 7510 (active)
CC(C)C[C@H](N)C(=O)N[C@@H](CCCN=C(N)N)C(=O)O (plate: PM6) | 8260 (active) | – | 10200 (active)
